# Compounds with a hit are over-represented: about 8.3% of the library has one in this group of screens.
# FBPA Giardia inh: blocks Giardia fructose-bisphosphate aldolase activity | A8B2U2 | purified Giardia FBPA | Potency, µM (highest dose often 59.6 µM), without a hit: at the highest dose activity, negative = inhibition, actives largely listed as inhibitors | 0.71% of 290,000 active | AID 2451; further: potency means the concentration at half of the fitted maximal effect; nearly all actives have a fitted effect of over 55% in size
# Target sequence (A8B2U2 whole entry, looked up): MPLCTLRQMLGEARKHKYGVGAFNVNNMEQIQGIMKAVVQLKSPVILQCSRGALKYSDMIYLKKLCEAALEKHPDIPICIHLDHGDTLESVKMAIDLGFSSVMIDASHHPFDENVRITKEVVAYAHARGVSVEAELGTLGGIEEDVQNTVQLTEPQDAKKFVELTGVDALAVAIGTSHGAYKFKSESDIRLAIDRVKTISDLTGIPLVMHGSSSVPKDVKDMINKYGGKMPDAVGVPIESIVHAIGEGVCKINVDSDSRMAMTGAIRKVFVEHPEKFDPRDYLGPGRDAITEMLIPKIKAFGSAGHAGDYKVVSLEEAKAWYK
#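 40 nM FBPA preincubated 10 min at RT with compound (up to 57.5 uM final), then substrate plus GAPDH/TPI/NAD/arsenate coupling and diaphorase/resazurin added. Fluorescence read after 20 min at RT, 525/598 nm.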
# HCV inhibitor: blocks hepatitis C virus. 3.4% of 340,000 active. Huh7.5.1 HCVcc-Cre infection, luciferase reporter, 44 h. AID 651820. Potency, µM (top dose mostly 41.8 µM), without a hit: top-dose activity change, negative = inhibition, actives largely listed as inhibitors; further: potency means the concentration at half of the fitted maximal effect
#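 HCVcc-Cre virus at an moi near 0.5 was added right after compound to cells cultured 4 h from seeding (1,000 cells/well). Luciferase activity was determined 44 h later, 15 min after substrate addition at RT.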
# HCMV antiviral: inhibitors of human cytomegalovirus; activity change, negative = inhibition, % at 57.5 µM; 4.5% of 410,000 active; HFF cells, HCMV-luciferase reporter, 72 h; hits give low values; AID 1259415; in the data active means activity change below about -60%; inconclusive means no clear call, values can overlap the other calls; inactive means above about -39%
#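 Cell-based, HFFs, 1000 cells/well, 16 h 37C; cpds in DMSO + HCMV-luc, MOI 1 PFU/cell; 72 h 37C; OneGlo luminescence after 5 min RT; norm. to buffer vs Salinomycin 10uM.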
# FMDV antiviral: foot and mouth disease virus antiviral activity; FMDV antiviral cell-based qHTS; 1.2% of 410,000 active; Potency, µM (series often up to 57.9 µM), without a hit: at the highest dose activity change, negative = inhibition, hits mostly inhibitors; calls by dose curve; tested in HEK293T cells; further: read-out not given here; potency means the concentration at half of the fitted maximal effect; nearly all actives have a fitted effect of over 45% in size
# LASV entry inh: inhibitors of Lassa virus binding or cell entry | Lassa virus pseudotype entry inhibition, cell reporter | Potency, µM (highest dose often 37.9 µM), inactives show at the highest dose activity change, negative = inhibition, hits mostly inhibitors | 1.2% of 300,000 active | AID 540256; calls by dose curve; tested in HEK293 cells; further: potency means the concentration at half of the fitted maximal effect; nearly all actives have a fitted effect of over 50% in size
# Marburg entry inh: Marburg virus entry inhibition. Marburg virus pseudotyped entry inhibition, cell reporter. Potency, µM (titrated, usually from 37.8 µM), for inactives: at the highest dose activity change, negative = inhibition, actives largely listed as inhibitors. 1.8% of 300,000 active. AID 540276; calls by dose curve; tested in HEK293 cells; further: potency means the concentration at half of the fitted maximal effect
# * = called active by the depositor; ? = inconclusive; . = not tested or not shown; + = active, no number; [ ] = another dose, or the depositor's remark. Unless noted, the call rests on the fitted dose curve; in most records, active means well fitted curve in the direction sought with a large enough effect; inconclusive means small, poorly fitted or top-dose-only effect, or another doubt; inactive means no such curve, though single readings can be large; an effect the other way counts as inactive or inconclusive. On the % scale 0 is the no-effect control and ±100 the full control effect.
SMILES,FBPA Giardia inh,HCV inhibitor,HCMV antiviral,FMDV antiviral,LASV entry inh,Marburg entry inh
CCOC(=O)/C(=C\c1ccccc1)C(=O)CCN1CCOCC1,.,10µM*,23.7,17.8µM*,-3.8%[46.1 µM],12.0%
COc1ccc(N(C(=O)c2snc(C(N)=O)c2N)C(C(=O)NC2CCCC2)c2ccc3ncccc3c2)cc1 (centres undefined),-7.5%,?,-89.2*,-16.8%,?,?
Cc1cccc(CNc2nc3cnc(-c4ccc(F)cc4)cc3n2C)c1,.,.,-3.3,.,.,.
CCc1ccc(S(=O)(=O)/N=C2\C=C(Nc3ccc(C(=O)O)cc3)C(=O)c3ccccc32)cc1,0.447µM*,?,-97.6*,?,?,?
CCN(CC(=O)NCc1ccc(Cl)cc1)C(=O)CSc1ccc(F)cc1,.,?,-26.3,-10.8%,-2.5%,-22.2%
COc1cccc2c1cc1c(=O)n(CC(=O)N3CCN(c4ccccc4F)CC3)nc(C)n12,.,.,-26.2,0.2%,.,11.0%[46.1 µM]
COc1ccccc1N1CCN(C(=O)c2cccc3c(=O)c(C)c(-c4ccccc4)oc23)CC1,-1.2%,?,-66.4*,-2.0%,.,-4.7%
COc1ccc(NS(=O)(=O)c2ccc3c(c2)OCCO3)cc1OC,-8.1%,6.31µM*,-74.9*,2.8%,-14.2%[46.1 µM],?
CC(C)C[C@H]1CNC(=S)N1CC1CCCN1C[C@H](Cc1ccccc1)N1C[C@H](Cc2ccc(O)cc2)N(CC2CCCCC2)C1=S (some centres undefined),.,10µM*,7.7,-21.0%,.,.
CC(=O)N1c2ccc(S(=O)(=O)N3CCN(c4ccc(C)cc4C)CC3)cc2CC1C (centres undefined),.,.,?,?,-10.2%[46.1 µM],.
COCCN(C)C(=O)c1cnn(-c2ncc3c(n2)-c2ccccc2CCC3)c1C1CC1,.,.,.,43.0%,.,.
O=C(Nc1ccc(Nc2ccccc2)cc1)c1cc([N+](=O)[O-])ccc1Cl,10.5%,11.2µM*,42.6,?,.,.
CCC(=O)Nc1cccc(C(=O)/C=C/c2cc(Br)ccc2OC)c1,0.7%,11.2µM*,-104.0*,8.91µM*,11.2µM*,?
COc1ccccc1NS(=O)(=O)c1cc(NC(=O)c2sccc2C)ccc1N1CCOCC1,-5.4%,?,-0.7,46.8%,.,.
CCOC(=O)c1cn(CC2CC2)c2cc(F)c(F)cc2c1=O,-0.8%,14.1µM*,-25.3,-8.6%,-3.2%,20.0%[46.1 µM]
O=C(NCCc1ccccc1)c1nn(-c2ccc(F)cc2)nc1CO,.,.,-16.7,-22.5%,-3.1%[46.1 µM],10.2%[46.1 µM]
CN1CC[C@@]2(CCCN(C(=O)c3cccc(F)c3)C2)C1,1.9%,.,.,-12.6%,.,.
C[C@@H](/C=C/c1ccc2ccccc2c1)C1COC(=O)C[C@H]1O (some centres undefined),1.1%,.,.,.,.,.
CN(C)CC(=O)N1CC(=O)N2[C@H](CO)[C@@H](c3ccc(Br)cc3)[C@H]2C1,.,.,-8.5,.,.,.
CCOC(=O)c1sc2nccc(N(C)C)c2c1N=CNOCc1ccccc1,-7.6%,7.94µM*,10.6,-13.9%,?,-15.9%
CCOc1ccc(S(=O)(=O)Nc2ccc(C(=O)NCC3CCCO3)cc2)cc1 (centres undefined),.,0.8%,32.4,-0.5%,?,1.0%
COC(=O)[C@H]1[C@@H](c2ccccc2)NC(=O)N(CCc2cc(OC)c(OC)c(OC)c2)[C@@H]1C,.,.,.,.,.,-23.7%[14.2 µM]
CC(C)(C)c1ccc(Cn2nnc3c(=O)[nH]c(C4CCN(C(=O)Cc5cccs5)CC4)nc32)cc1,-11.0%,-21.2%,?,?,?,8.2µM*
Cc1onc(-c2ccc(Cl)cc2)c1-c1ccnn1S(=O)(=O)c1cccc(C(F)(F)F)c1,-2.6%,?,-36.0,-17.4%,-26.8%,10µM*
C=CC1=C2C=C(C3CC3)N(CCOC)C=C2C(=O)C(C)(OC(=O)c2ccco2)C1=O (centres undefined),?,.,.,.,.,-2.2%[14.2 µM]
SMILES,FBPA Giardia inh,HCV inhibitor,HCMV antiviral,FMDV antiviral,LASV entry inh,Marburg entry inh
COc1ccc(CCNC(=O)C(=O)NCC2OCCCN2S(=O)(=O)c2cc(C)ccc2C)cc1 (centres undefined),.,?,-67.2*,?,-11.0%,-28.7%
Cc1ccc(S(=O)(=O)N2CCOCC2)cc1C(=O)Nc1ccc(-c2cn3ccsc3n2)cc1,-5.0%,10µM*,-16.0,?,?,?
O=C(Nc1ccc(F)cc1)Nc1csc2ccccc12,-10.7%,1.7%,-74.8*,48.1%,?,?
CCCc1cc(C(=O)Nc2ccccc2C(=O)OC)no1,-0.6%,10µM*,81.5,13.9%,.,.
CCn1cc(C(=O)NCc2ccccc2Cl)c(=O)c2cc(S(=O)(=O)N3CCCCC3)ccc21,.,.,18.9,-19.4%,0.1%[46.1 µM],-2.6%[46.1 µM]
O=C(N/N=C/c1c[nH]c2ccccc12)c1[nH]c2ccc(Br)cc2c1-c1ccccc1,8.2%,-26.0%,-86.1*,?,?,?
COc1ccc(-c2cc(-c3ccccc3)c(C#N)c(S(C)=O)n2)cc1 (centres undefined),-2.0%,22.4µM*,-98.9*,?,?,?
Cn1cccc1/C=N/N1CCN(Cc2ccccc2Cl)CC1,-19.4%,0.316µM*,6.7,-25.5%,19.8%[46.1 µM],22.8%[46.1 µM]
Nc1nc(Nc2ccccc2)nc(NCc2ccco2)c1[N+](=O)[O-],-4.7%,?,-28.2,?,-19.6%,?
CCCn1c(=N)n(CC(=O)c2ccc([N+](=O)[O-])cc2)c2ccccc21,?,12.6µM*,0.6,-8.0%,-4.5%,?
O=C(NCc1ccc2c(c1)OCO2)c1ccc2c(c1)N(Cc1c(F)cccc1Cl)C(=O)CS2,8.1%,?,-77.9*,-18.9%,?,?
O=S(=O)(NC1CCCCC1N1CCN(c2ccc(F)cc2)CC1)c1ccccc1 (centres undefined),.,?,+,?,.,.
NC(=S)N/N=C1\CCSc2ccc(Cl)cc21,?,?,-99.5*,3.9%,-1.2%,-19.4%[46.1 µM]
Oc1ccccc1C1NN=C(c2ccccc2)S1 (centres undefined),?,-19.0%,223.8,-19.1%,?,?
CCOC(=O)c1cccc(NC(=O)/C=C/c2ccc3c(c2)OCO3)c1,-5.0%,12.6µM*,-10.9,39.8µM*,?,?
CCOc1cccc(C(=O)Nc2ccc3oc(-c4cccnc4)nc3c2)c1,1.6%,10µM*,?,?,0.0%[46.1 µM],-6.7%[46.1 µM]
CC(=O)Nc1ccc2ccccc2c1,5.7%,11.1%,.,.,12.1%,4.4%
CC(C)[N+]1(C)C2CCC1CC(OC(=O)C(CO)c1ccccc1)C2 (centres undefined),7.4%,.,.,2.0%,.,.
Cc1cccc(C)c1N1C(=O)c2cccc([N+](=O)[O-])c2C1=O,25.5%,13.3%,-62.7*,-26.1%,10.2%,20.9%

# Screening results from PubChem.
